Experimental data reported in the supplement of paper PMC10849652.
About 7,900 targets were measured; listed, in parts, are those with a hit and a random draw of the rest. About 0.6% of all pairs of compound and target were hits.

The targets below were run with c1cn2cc(-c3ccc4cn[nH]c4c3)nc(Nc3ccc(N4CCOCC4)cc3)c2n1 [entospletinib] (assay: log2 fold change, soluble protein after heating vs DMSO (PISA); higher = thermal stabilisation; K562 cells, 10 uM, 30 min; active = over 0.2 and 3.5 SD of the protein, either way, in both replicates (recomputed)).
Outline: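 K562 cells (2×10^6 cells/mL) were treated with 10 μM compound for 30 min, and aliquots were heated for 3 min over 48°C-58°C. Pooled aliquots were extracted in PBS with 0.5% NP-40 at 4°C, and the supernatant after 21,000xg for 90 min was measured by TMTpro 16plex LC-MS/MS with channel sums equalised. Reported thermal stability, relative to control samples and from duplicates, is a log2 fold change.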

UniProt Q5QP82, sequence (Q5QP82 whole entry, looked up): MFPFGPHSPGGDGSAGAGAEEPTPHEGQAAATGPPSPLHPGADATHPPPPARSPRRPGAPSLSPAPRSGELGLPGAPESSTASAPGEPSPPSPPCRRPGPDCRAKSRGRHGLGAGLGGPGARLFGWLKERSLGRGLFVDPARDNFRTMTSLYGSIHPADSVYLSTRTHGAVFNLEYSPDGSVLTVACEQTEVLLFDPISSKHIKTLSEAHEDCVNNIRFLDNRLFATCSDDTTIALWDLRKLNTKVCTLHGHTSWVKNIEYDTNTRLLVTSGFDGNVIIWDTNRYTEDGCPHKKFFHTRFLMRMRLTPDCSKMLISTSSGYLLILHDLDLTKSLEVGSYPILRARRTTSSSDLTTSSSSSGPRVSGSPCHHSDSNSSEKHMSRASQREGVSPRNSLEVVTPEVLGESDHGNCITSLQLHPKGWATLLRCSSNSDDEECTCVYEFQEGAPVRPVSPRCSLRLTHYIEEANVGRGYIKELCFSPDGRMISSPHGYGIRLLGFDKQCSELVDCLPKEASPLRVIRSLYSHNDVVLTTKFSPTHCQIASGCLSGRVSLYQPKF
UniProt P80370, sequence (P80370 whole entry, looked up): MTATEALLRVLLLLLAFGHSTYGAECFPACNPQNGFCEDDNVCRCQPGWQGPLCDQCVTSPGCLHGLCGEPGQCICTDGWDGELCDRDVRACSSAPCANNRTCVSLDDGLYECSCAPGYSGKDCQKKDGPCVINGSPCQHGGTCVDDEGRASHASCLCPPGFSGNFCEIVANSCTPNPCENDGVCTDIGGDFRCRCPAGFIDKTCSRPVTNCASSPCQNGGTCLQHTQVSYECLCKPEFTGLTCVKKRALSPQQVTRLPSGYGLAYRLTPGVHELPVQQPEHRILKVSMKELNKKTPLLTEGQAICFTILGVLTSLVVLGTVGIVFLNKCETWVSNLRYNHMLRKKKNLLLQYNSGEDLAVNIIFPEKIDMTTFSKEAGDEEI
UniProt Q9NQI0, sequence (Q9NQI0 whole entry, looked up): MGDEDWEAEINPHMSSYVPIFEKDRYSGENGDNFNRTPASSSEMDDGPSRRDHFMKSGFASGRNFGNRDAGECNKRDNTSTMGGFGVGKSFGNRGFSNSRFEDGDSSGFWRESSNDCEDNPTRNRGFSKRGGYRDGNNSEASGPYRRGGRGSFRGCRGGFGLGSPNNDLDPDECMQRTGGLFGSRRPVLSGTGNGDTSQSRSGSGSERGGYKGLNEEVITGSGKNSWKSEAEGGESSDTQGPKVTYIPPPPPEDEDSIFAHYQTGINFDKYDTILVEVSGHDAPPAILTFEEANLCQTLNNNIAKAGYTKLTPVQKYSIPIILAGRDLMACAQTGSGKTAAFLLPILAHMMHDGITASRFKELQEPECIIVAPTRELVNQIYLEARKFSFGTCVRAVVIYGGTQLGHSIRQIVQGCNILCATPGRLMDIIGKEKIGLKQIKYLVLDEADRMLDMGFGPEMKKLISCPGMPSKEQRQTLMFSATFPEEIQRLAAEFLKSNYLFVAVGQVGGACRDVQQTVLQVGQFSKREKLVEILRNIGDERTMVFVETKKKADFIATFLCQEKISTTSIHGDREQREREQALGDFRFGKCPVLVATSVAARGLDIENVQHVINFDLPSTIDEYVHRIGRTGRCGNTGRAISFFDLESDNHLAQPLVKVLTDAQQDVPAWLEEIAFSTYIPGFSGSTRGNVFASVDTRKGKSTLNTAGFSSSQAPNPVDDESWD
UniProt P53634, sequence (P53634 whole entry, looked up): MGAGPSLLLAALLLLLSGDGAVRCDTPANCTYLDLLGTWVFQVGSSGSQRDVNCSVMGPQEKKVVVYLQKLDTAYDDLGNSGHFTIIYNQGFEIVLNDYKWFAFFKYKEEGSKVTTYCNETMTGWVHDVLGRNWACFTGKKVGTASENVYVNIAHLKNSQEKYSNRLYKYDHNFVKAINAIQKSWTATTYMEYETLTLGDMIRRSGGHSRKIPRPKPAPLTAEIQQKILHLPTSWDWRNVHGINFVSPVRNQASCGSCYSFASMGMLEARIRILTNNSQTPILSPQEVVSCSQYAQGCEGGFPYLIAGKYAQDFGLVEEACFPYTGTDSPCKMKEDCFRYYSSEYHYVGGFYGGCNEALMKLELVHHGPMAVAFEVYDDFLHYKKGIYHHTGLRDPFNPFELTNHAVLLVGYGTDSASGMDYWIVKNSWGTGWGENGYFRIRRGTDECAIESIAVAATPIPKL
UniProt Q8N3D4, sequence (Q8N3D4 whole entry, looked up): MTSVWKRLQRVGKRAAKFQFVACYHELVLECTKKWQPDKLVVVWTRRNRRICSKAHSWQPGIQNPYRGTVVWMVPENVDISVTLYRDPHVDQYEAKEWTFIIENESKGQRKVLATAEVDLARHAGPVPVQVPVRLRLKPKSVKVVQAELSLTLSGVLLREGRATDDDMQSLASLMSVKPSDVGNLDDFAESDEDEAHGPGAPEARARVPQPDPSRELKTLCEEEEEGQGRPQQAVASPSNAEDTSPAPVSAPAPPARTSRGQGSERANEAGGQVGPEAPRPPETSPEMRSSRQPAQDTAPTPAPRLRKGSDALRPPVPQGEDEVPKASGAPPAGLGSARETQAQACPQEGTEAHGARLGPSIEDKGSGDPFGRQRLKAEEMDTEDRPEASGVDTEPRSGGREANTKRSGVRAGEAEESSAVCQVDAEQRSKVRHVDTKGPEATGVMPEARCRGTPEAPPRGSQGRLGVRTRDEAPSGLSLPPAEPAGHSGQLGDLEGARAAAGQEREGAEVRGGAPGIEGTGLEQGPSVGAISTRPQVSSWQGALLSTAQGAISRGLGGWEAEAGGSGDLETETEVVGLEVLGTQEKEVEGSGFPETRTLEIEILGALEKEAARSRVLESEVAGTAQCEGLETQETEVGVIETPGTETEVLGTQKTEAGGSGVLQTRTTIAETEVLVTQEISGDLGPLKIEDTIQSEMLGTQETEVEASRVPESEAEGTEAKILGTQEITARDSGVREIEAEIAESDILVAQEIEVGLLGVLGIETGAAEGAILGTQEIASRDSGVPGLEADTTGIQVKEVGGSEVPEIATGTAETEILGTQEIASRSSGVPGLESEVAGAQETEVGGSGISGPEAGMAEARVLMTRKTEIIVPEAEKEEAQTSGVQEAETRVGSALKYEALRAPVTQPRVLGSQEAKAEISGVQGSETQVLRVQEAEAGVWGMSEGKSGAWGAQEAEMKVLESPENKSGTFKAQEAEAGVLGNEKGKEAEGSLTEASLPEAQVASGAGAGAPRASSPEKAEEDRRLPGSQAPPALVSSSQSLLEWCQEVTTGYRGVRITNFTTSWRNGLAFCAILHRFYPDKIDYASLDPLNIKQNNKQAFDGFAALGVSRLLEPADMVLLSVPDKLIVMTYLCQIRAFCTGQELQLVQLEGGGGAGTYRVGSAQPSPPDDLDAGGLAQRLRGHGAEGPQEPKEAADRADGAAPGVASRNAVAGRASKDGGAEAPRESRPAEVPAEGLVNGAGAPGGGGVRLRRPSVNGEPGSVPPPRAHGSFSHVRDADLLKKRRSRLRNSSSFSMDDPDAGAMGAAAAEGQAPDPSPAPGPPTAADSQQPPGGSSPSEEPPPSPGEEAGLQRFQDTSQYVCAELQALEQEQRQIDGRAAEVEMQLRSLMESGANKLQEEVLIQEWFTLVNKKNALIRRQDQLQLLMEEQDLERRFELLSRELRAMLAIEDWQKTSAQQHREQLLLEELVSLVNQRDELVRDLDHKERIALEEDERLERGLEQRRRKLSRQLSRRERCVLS
UniProt O75071, sequence (O75071 whole entry, looked up): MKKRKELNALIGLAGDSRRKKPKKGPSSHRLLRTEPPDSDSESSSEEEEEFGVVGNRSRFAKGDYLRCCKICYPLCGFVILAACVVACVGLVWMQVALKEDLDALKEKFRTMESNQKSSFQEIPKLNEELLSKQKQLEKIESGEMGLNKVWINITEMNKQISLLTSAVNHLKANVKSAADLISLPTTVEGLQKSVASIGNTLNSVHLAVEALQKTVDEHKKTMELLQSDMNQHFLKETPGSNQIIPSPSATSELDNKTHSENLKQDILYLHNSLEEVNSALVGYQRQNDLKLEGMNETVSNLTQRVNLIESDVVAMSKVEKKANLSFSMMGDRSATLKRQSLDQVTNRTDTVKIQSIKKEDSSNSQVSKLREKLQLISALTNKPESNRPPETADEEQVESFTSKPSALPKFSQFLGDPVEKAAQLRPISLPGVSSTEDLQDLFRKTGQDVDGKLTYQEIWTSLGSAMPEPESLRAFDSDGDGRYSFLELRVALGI
UniProt P32519, sequence (P32519 whole entry, looked up): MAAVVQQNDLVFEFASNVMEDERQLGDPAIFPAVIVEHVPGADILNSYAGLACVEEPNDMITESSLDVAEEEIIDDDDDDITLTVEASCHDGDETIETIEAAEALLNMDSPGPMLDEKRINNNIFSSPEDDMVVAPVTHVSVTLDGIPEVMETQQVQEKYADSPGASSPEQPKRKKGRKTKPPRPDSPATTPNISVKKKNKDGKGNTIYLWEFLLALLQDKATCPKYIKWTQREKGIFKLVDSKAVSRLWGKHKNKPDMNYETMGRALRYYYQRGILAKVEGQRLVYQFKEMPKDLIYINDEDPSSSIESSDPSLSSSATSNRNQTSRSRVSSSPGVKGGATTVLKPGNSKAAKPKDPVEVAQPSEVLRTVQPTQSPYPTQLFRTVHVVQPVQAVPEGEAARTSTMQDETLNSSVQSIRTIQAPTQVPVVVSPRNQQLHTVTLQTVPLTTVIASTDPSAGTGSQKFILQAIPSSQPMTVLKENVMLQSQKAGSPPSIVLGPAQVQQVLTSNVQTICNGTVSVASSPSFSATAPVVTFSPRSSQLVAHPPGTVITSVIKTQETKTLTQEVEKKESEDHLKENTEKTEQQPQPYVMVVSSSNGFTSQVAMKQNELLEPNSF
UniProt Q96DA6, sequence (Q96DA6 whole entry, looked up): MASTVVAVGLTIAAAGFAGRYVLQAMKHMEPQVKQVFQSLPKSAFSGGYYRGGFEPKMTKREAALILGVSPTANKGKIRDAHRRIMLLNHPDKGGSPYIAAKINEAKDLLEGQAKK

log2 fold change, inactive:
CTSC (UniProt P53634) -0.047
ESYT1 isoform 2 (UniProt Q9BSJ8) 0.003
EXOC7 (UniProt Q9UPT5) -0.106
FAM117B (UniProt Q6P1L5) 0.009
DOCK8 (UniProt Q8NF50) -0.044
ECH1 (UniProt Q13011) 0.024
FADS1, A0A0A0MR51 0.055
EDC3 (UniProt Q96F86) -0.068
E2F4 (UniProt Q16254) 0.02
DCAF10 (UniProt Q5QP82) 0.307
EXOC4 (UniProt Q96A65) -0.067
EFCAB14 (UniProt O75071) 0.001
ELF1 (UniProt P32519) -0.082
CTU1 (UniProt Q7Z7A3) 0.006
DLK1 (UniProt P80370) 0.076
DHX16 (UniProt O60231) 0.01
CYBA (UniProt P13498) 0.069
DBR1 (UniProt Q9UK59) 0
DDX4 (UniProt Q9NQI0) 0.276
EHBP1 (UniProt Q8NDI1) -0.082
DCAF12 (UniProt Q5T6F0) 0.025
EHBP1L1 (UniProt Q8N3D4) -0.013
FADS3 (UniProt Q9Y5Q0) 0.035
DNAJC19 (UniProt Q96DA6) 0.026
